Shown are actives, neighbours in structure and some others; about 1.9% of the full set was active somewhere.
FUS suppressor: qHTS for Suppressors of FUS Proteinopathy: Primary screen using FUS-linked yeast assay; S. cerevisiae FUS-expressing, growth rescue, OD600, 24 h; Potency, µM (highest dose often 76.6 µM), most hits filed as activators; 390,000 compounds, 0.24% hits;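 also: potency is read from the fitted curve at half-maximal effect; plate controls were DMSO vehicle for no effect and reference control for full effect; nearly all actives have a fitted effect of over 55% in size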
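Quantitative HTS measuring growth restoration of FUS-toxic yeast. Galactose-induced cells (OD 0.005) were exposed 24hr at 30C to compounds at several concentrations, then absorbance at 600 nm was recorded.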
Abeta yeast res: qHTS for compounds that reverse cellular toxicity of Amyloid beta (A-beta) peptide in yeast: Primary Screen. yeast expressing A-beta42, growth rescue, OD600, 48 h; response scale: 0% DMSO, 100% iron-clioquinol control. Potency, µM (series often up to 46.1 µM), usual class: activators. 410,000 compounds, 0.063% hits. AID 1347071, 2019; also: potency is read from the fitted curve at half-maximal effect; nearly all actives have a fitted effect of over 55% in size
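Yeast A-beta toxicity model in growth medium with pinned compounds, 48 h at 30 C; growth read as absorbance at 600 nm. Normalized to FeCl3/clioquinol equimolar mix (positive) and DMSO (negative).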
PTHR1 ag: qHTS for PTHR1 Agonists: Primary Screen. HEK293 GP2 PTHR1 cells, GloSensor cAMP luminescence, 1 h. Potency, µM (highest dose often 115 µM), inactives show at the highest dose activation, actives largely listed as activators. 410,000 compounds, 0.075% hits; also: potency is read from the fitted curve at half-maximal effect; nearly all actives have a fitted effect of over 55% in size
Target sequence (Q03431 whole entry, looked up): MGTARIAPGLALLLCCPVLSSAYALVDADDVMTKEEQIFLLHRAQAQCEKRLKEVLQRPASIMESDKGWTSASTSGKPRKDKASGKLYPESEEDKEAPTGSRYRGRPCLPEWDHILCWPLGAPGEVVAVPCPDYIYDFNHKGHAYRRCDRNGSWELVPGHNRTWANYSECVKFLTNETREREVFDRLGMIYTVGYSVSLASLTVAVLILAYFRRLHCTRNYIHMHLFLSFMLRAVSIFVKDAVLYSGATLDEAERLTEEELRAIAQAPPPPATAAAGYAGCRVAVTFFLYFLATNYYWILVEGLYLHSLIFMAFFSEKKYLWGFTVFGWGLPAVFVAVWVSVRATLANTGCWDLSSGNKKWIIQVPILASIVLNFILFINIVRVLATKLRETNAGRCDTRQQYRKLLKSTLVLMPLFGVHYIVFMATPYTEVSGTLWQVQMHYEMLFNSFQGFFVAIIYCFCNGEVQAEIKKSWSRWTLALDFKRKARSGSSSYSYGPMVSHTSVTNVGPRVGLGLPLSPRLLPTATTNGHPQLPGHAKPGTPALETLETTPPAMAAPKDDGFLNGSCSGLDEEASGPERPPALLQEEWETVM
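HEK-293-derived GP2 cells expressing PTHR1 and a GloSensor cAMP reporter, 3,000/well, plated overnight, given luciferin plus IBMX (each 0.5 mM as added) for 1 h at 37 °C, then compound for 1 h at 37 °C. Luminescence was read after 15 min at room temperature.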
TDP43 rescue: qHTS of TDP-43 Inhibitors; TDP-43 expressing yeast growth rescue, BacTiter-Glo, 24 h; Potency, µM (doses to about 46.1 µM), for the others: at the top dose growth rescue (activation), hits mostly activators; 410,000 compounds, 1.8% hits; AID 652104, 2013; also: potency is read from the fitted curve at half-maximal effect; % of control where 0% means no effect; nearly all actives have a fitted effect of over 50% in size
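Galactose-induced TDP-43 yeast, OD600=0.02, compound pinned; 24 hr, 30 deg C; BacTiter-Glo luminescence for growth. Inhibitors of TDP-43 toxicity read as activators.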
LDHA block: qHTS assay for inhibitors of human lactate dehydrogenase; AID 1347041, 2019; purified LDHA, NADH/diaphorase-resazurin fluorescence; hits give low values; 480,000 compounds, 0.15% hits; L-lactate dehydrogenase A chain (Homo sapiens), P00338; activity change, % (values are at about 110 or 230 µM); in the data active = activity change below about -30%; inconclusive = mostly about -25% to -30%;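 also: plate controls were DMSO wells for no effect and wells without enzyme for full effect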
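Remaining NADH was detected by diaphorase (0.133 mg/mL) converting 37 µM resazurin to fluorescent resorufin, read at 0 and 20 minutes. The preceding 5-minute room-temperature reaction used 2 nM LDHA, 0.2 mM sodium pyruvate and 0.06 mM NADH at pH 7.4.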
aSyn yeast inh: qHTS of alpha-syn Inhibitors. Yeast expressing alpha-synuclein, growth rescue, BacTiter-Glo, 24 h. Potency, µM (doses to about 46.1 µM), without a hit: at the top dose growth rescue (activation), hits mostly activators. 370,000 compounds, 0.14% hits. AID 652106, 2013; also: potency is read from the fitted curve at half-maximal effect; % of control where 0% means no effect; nearly all actives have a fitted effect of over 65% in size
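Readout is rescue of growth in alpha-synuclein-expressing yeast, so inhibitors of toxicity appear as activators. Growth after 24 hr at 30 deg C in galactose medium is quantified by luminescence.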
* = called active by the depositor; i = inactive; ? = inconclusive; / = no result given; [ ] = dose if it differs, or a comment. Unless noted, calls follow the shape of the dose curve; as a rule, active = well fitted curve in the direction sought with a large enough effect; inconclusive = small, poorly fitted or top-dose-only effect, or another doubt; inactive = no such curve, though single readings can be large; an effect the other way counts as inactive or inconclusive.

SMILES	FUS suppressor	Abeta yeast res	PTHR1 ag	TDP43 rescue	LDHA block	aSyn yeast inh
COc1ccccc1C(=O)N1CCN(c2oc(-c3ccccc3)nc2C#N)CC1	/	/	/	/	10	/
COc1ccc2cc(C3=CCCC3(C)C(=O)O)ccc2c1 (stereo not given)	i	i	-11%	3.5µM*	-5	-38%
O=C(CSc1nc2ccc(Nc3nc(N4CCOCC4)nc(N4CCOCC4)n3)cc2s1)Nc1ccccc1Cl	i	i	3%	-10%	8	-10%
O=C(O)CCCCCNC(=O)Cn1ccc2c(Cl)cccc21	/	/	/	/	9	/
CC(=O)c1ccc(NC(=O)c2noc(C(C)C)c2[N+](=O)[O-])cc1	i	i	-35%	18µM*	-1	-13%
Cc1cccc(C(=O)NCCC(=O)N2CCc3ccccc3C2)c1	i	i	-20%	21%	-5	-2%
Cc1cccc(NC(=S)NCc2ccco2)n1	i	13µM*	-13%	?	-4	1%
O=C(CN1C(=O)CC(c2ccco2)Sc2ccccc21)Nc1ccccc1F (stereo not given)	i	i	-22%	32µM*	2	8%
Nc1c(S(=O)(=O)c2ccccc2)nnn1-c1ccccc1	i	i	i	-3%	-5	7%
CC1CN(c2nc(-c3ccsc3)nc3ccccc23)CCO1 (stereo not given)	/	/	/	/	-6	/
N#Cc1c(SCC(=O)NCCc2ccccc2)nc(N2CCOCC2)c2c1CCCC2	/	/	/	/	-31*	/
O=C1Nc2ccc(Br)cc2/C1=C/C(=O)c1ccc2c(c1)OCO2	i	i	i	-68%	-13	-43%
C/C(=N\NC(=O)COc1ccccc1-c1ccccc1)c1cccnc1	i	i	-25%	22%	-1	8%
Cc1sc2ncnc(NCc3cccs3)c2c1C	i	i	-19%[57.5 µM]	18µM*	5	-1%
COC(=O)NC1c2ccccc2Oc2ccccc21	i	i	i	17%	-4	2%
CCOC(=O)CCSc1nc2c(c(C(F)(F)F)c1C#N)CCC2	i	i	-11%[57.5 µM]	13µM*	-1	8%
Cc1cc(C)c2nc(NNC(=O)c3ccc(S(=O)(=O)N4CCCC(C)C4)cc3)sc2c1 (stereo not given)	i	i	-3%	?	-12	27%
Cc1ccc(CNC(=O)CC2C=CCC2)cn1 (stereo not given)	/	/	/	/	5	/
Cc1nc(SCC(=O)NCc2ccc3c(c2)OCO3)c(C#N)c2c1CCCC2	i	i	i	?	-5	18µM*
Cc1[nH]c(=O)[nH]c(=O)c1Sc1ccccc1[N+](=O)[O-]	i	i	i	-13%	4	-10%
Cc1cccc(Nc2nc(C)cc(C)n2)c1	i	i	i	15%	2	-5%
Cc1c(C)c2ccc(OC(C)C(=O)NCCCn3ccnc3)c(C)c2oc1=O (stereo not given)	i	i	i	11%	0	4%
CCOc1ccc(NC(=O)C(CC)n2nc(-c3ccc(C)c(C)c3)ccc2=O)cc1 (stereo not given)	i	i	-4%	19%	2	/
FC(F)(F)c1cccc(NC(=S)NCC2COc3ccccc3O2)c1 (stereo not given)	i	i	-36%	35µM*	-12	-29%
CCC(=O)N1CCc2cc(S(=O)(=O)NC(CC(C)C)C(=O)NCc3ccc(F)cc3)ccc21 (stereo not given)	i	i	i	11%	-17	/
SMILES	FUS suppressor	Abeta yeast res	PTHR1 ag	TDP43 rescue	LDHA block	aSyn yeast inh
CCN(CC)C(=S)SCC(=O)c1ccc(F)cc1	i	i	-10%[57.5 µM]	?	-3	0%
Cc1ccc2c(=O)cc(C(=O)NCC(c3cccs3)N3CCCCCC3)oc2c1 (stereo not given)	/	/	/	/	9	/
Cc1ccc(Nc2nc3ccccc3s2)cc1	i	?	-18%	26%	-7	-6%
O=C(CSc1nc2ccccc2o1)N1CCCCC1	/	/	/	/	-4	/
O=C(Nc1cc(Cl)cc(Cl)c1)c1cc(S(=O)(=O)NC2CCCC2)ccc1F	i	i	-10%	20µM*	4	/
Clc1ccccc1-c1nnc2sc(-c3ccccn3)nn12	?	i	25%	-7%	-7	-5%
Cc1ccc(CN(CCc2ccccc2)C(=O)CCl)s1	/	/	/	/	-6	/
CCc1ccccc1N1CC(c2nc3ccccc3n2CCOc2ccc(Cl)c(C)c2)CC1=O (stereo not given)	25µM*	i	-96%	-11%	1	/
COc1cccc(/C=C/c2ccc3cccc(O)c3n2)c1OC	i	i	-79%	14µM*	3	18µM*
O=C(NNc1nc2cc3c(cc2s1)OCO3)c1cccc(F)c1	i	i	i	5.6µM*	1	9%
Cc1ccccc1N1CCN(CCN2C(=O)CC(=C3c4ccccc4-c4ccccc43)C2=O)CC1	?	i	-16%[57.5 µM]	13%	1	-5%
Cc1ccc(C(=O)OC(C)C(=O)Nc2ccc(Cl)cn2)s1 (stereo not given)	i	i	-8%	14µM*	-8	-14%
Cc1ccc(S(=O)(=O)N(CC(=O)NC2CC3CCC2C3)c2ccccc2)cc1 (stereo not given)	i	i	-11%	14%	-43*	1%
CC(=O)C1=CCC(c2ccc(Cl)cc2)N(S(=O)(=O)c2ccccc2)C1 (stereo not given)	i	i	-80%	14µM*	-7	?
Cc1ccsc1CNC(=O)c1nccnc1N	/	/	/	/	-1	/
COC(=O)c1c(-c2ccc(Br)cc2)noc1N	i	i	i	20µM*	-8	-3%
COc1ccccc1Cn1c(/C=C/c2ccccc2)nc2ccccc21	/	i	-25%	20µM*	-6	-29%
COc1cccc(OCc2nc3ccccc3n2Cc2ccccc2C)c1	i	?	i	22µM*	3	/
COc1ccc(Nc2cc(C)nc(-n3nc(C)cc3C)n2)cc1Cl	i	i	-6%	?	-11	/
Cn1c(=O)c2c(-c3ccccc3Br)n(C(C)(C)C)cc2n(C)c1=O	i	i	-4%	14%	-1	/
Cc1cc(C)n(-c2nc3ccccc3c(=O)n2OCc2ccc(F)cc2)n1	i	i	-18%[57.5 µM]	?	-1	2%
Cc1cccc(NCc2nc3ccccc3n2Cc2ccccc2)c1	i	?	-2%[57.5 µM]	16µM*	1	0%
C#CCOCCOCCOCCNc1nc(N2CCN(C(=O)CCCCCCCCCCNC(=O)[C@H](CCCCN)n3cc(CCO)nn3)CC2)nc(N2CCN(C(=O)CCCCCCCCCCNC(=O)[C@H](CCCCN)n3cc(C[C@@H](C)CC)nn3)CC2)n1	?	i	i	0%	-1	-51%
O=C(O)c1ccccc1CSc1nc2ccccc2n1Cc1ccccc1C(=O)O	i	i	-1%	-4%	-32*	0%
COC(=O)c1ccc(OCC2c3cc(OC)c(OC)cc3CCN2C(=O)C(C)C)cc1 (stereo not given)	i	i	-11%	24%	-3	-3%
